Where “and” joins values, the source holds several entries; their conditions need not be identical. Equal entries are not always repeated. Records with an inconclusive call do not appear. Where a structure was tested more than once in an assay, its records may differ in their call. Calls of active or inactive are those of the source. Rule for the calls, unless noted: active = hit-call score of the fitted dose curve at least 0.9, where 1 is the maximum; inactive = score below 0.9.
How the values were obtained:
[1] = read-out: Monocyte Chemoattractant Protein-1 (MCP1), CCL2 (gene 6347); experiment: BSK_SAg_MCP1: BioMAP Diversity Plus: SAg Assay for Monocyte Chemoattractant Protein-1 (MCP1) Biomarker Activity (AID 2283090); settings: primary human HUVEC with PBMC; actives raise or lower the signal
In short: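 Values derive from bidirectional fitting of ELISA-measured MCP1 against DMSO controls. Readings were taken 24 h after dosing human vascular endothelial cells co-cultured with peripheral blood mononuclear cells under superantigen stimulation.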

[2] = read-out: E-selectin (Homo sapiens) (UniProt P16581); experiment: BSK_SAg_Eselectin: BioMAP Diversity Plus: SAg Assay for Eselectin Biomarker Activity (AID 2283091); settings: primary human HUVEC with PBMC; actives raise or lower the signal
In short: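 E-selectin ELISA readout at 24 h post-dosing in human umbilical vein endothelial cell/PBMC co-culture; gain or loss of signal fitted relative to DMSO baseline.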

[3] = read-out: Monokine induced gamma interferon (MIG), CXCL9 (gene 4283); experiment: BSK_SAg_MIG: BioMAP Diversity Plus: SAg Assay for Monokine induced gamma interferon (MIG) Biomarker Activity (AID 2283092); settings: primary human HUVEC with PBMC; actives raise or lower the signal
In short: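 ELISA readout of MIG/CXCL9; primary human umbilical vein endothelial cells co-cultured with peripheral blood mononuclear cells; 24 h post-dose; gain/loss fit vs DMSO baseline.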

[4] = BSK_SAg_PBMCCytotoxicity: PBMC Cytotoxicity Assessment in the BioMAP Diversity Plus: SAg Assay (AID 2283093); settings: primary human HUVEC with PBMC;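 note: PBMC viability measured as Alamar Blue reduction fluorescence at 546/580 nm; fitted both ways against DMSO so a hit may be loss or gain of signal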;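 for AC50: PBMC superantigen activated with SEB plus TSST-1 one hour after compound addition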
In short: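 Alamar Blue reduction (6 h, 546/580 nm) reports PBMC cytotoxicity after 90 h superantigen activation (SEB, TSST-1; 20 ng/mL final each) with 1 h compound pre-treatment. Gain or loss of signal fitted versus DMSO.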

[5] = read-out: Interleukin-8 (IL8), CXCL8 (gene 3576); experiment: BSK_SAg_IL8: BioMAP Diversity Plus: SAg Assay for Interleukin-8 (IL8) Biomarker Activity (AID 2283094); settings: primary human HUVEC with PBMC; actives raise or lower the signal
In short: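 HUVEC/PBMC co-culture, 24 h post-dose; IL-8 by ELISA. Gain or loss of signal fitted bidirectionally vs DMSO baseline.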

[6] = BSK_SAg_Proliferation: Cell Proliferation Assessment in the BioMAP Diversity Plus: SAg Assay (AID 2283095); settings: primary human HUVEC with PBMC;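 note: relative cell number as total protein by SRB absorbance in sub-confluent culture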
In short: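 HUVEC/PBMC co-culture, 96-well. TCA-fixed (10%), 0.1% SRB stain, A560 at 96 h. Protein content used as viability readout; bidirectional fitting vs DMSO control.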

[7] = BSK_SAg_SRB: Viability Assessment in the BioMAP Diversity Plus: SAg Assay (AID 2283096); settings: primary human HUVEC with PBMC;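 note: cells read one day after compound addition; hits may be either gain or loss of signal compared with DMSO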
In short: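 This overt-cytotoxicity endpoint quantifies protein in human endothelial/PBMC co-cultures at 24 h using SRB absorbance (560 nm) after trichloroacetic acid fixation. Values reflect signal change from the DMSO negative control, fitted bidirectionally.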

[8] = molecular target: human CYP19A1, CYP19A1 (gene 1588) (UniProt P11511); experiment: NVS_ADME_hCYP19A1: NovaScreen (NVS) CYP450-related Enzyme Activity (ADME) Assay for human CYP19A1 (AID 2283098; active = hit-call score of the fitted dose curve at least 0.9, where 1 is the maximum;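 for AC50: potency for inhibitors seen as loss of fluorescent enzyme signal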)
human CYP19A1, CYP19A1 (gene 1588), sequence (P11511 whole entry, looked up): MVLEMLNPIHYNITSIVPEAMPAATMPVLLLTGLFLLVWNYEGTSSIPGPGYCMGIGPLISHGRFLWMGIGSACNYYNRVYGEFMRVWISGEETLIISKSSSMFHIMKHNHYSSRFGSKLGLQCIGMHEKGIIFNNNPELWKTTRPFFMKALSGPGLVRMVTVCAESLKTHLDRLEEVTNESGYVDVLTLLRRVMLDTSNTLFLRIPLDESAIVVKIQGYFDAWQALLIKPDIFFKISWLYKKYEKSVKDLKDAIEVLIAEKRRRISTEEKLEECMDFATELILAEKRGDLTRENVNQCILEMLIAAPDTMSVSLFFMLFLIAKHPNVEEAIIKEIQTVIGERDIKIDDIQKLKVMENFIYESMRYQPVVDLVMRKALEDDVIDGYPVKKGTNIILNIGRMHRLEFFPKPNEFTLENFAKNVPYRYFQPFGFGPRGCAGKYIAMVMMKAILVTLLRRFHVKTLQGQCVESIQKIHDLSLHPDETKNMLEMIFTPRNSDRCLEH
In short: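 Compounds were first screened at 10 uM in duplicate against purified enzyme, with a fluorogenic substrate and fluorescence intensity detection after 0.5 h. Inhibition appears as reduced signal against acetonitrile control.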

[9] = molecular target: human CYP2B6, CYP2B6 (gene 1555) (UniProt P20813); experiment: NVS_ADME_hCYP2B6: NovaScreen (NVS) CYP450-related Enzyme Activity (ADME) Assay for human CYP2B6 (AID 2283101; active = hit-call score of the fitted dose curve at least 0.9, where 1 is the maximum)
human CYP2B6, CYP2B6 (gene 1555), sequence (P20813 whole entry, looked up): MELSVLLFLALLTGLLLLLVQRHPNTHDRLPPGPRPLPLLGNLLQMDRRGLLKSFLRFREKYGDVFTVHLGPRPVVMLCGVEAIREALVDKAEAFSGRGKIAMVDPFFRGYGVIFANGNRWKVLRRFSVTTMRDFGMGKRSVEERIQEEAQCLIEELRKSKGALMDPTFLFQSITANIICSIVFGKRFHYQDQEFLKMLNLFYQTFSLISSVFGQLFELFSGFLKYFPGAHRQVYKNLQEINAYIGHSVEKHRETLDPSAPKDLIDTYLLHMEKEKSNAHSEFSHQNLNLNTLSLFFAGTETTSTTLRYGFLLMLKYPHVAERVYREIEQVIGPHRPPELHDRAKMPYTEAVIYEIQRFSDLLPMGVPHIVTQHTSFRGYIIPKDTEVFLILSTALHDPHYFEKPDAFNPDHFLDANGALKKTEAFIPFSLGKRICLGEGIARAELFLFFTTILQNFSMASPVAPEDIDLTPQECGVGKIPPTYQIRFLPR
In short: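 Fluorescence-based enzyme activity of recombinant human CYP2B6, measured 1 h post-dose against acetonitrile vehicle baseline. Screened at a single concentration of 10 uM in duplicate before concentration-response follow-up.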

[10] = molecular target: human CYP1A2, CYP1A2 (gene 1544) (UniProt P05177); experiment: NVS_ADME_hCYP1A2: NovaScreen (NVS) CYP450-related Enzyme Activity (ADME) Assay for human CYP1A2 (AID 2283102; active = hit-call score of the fitted dose curve at least 0.9, where 1 is the maximum;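 note: potency for inhibition since loss of fluorescence marks reduced CYP1A2 activity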)
human CYP1A2, CYP1A2 (gene 1544), sequence (P05177 whole entry, looked up): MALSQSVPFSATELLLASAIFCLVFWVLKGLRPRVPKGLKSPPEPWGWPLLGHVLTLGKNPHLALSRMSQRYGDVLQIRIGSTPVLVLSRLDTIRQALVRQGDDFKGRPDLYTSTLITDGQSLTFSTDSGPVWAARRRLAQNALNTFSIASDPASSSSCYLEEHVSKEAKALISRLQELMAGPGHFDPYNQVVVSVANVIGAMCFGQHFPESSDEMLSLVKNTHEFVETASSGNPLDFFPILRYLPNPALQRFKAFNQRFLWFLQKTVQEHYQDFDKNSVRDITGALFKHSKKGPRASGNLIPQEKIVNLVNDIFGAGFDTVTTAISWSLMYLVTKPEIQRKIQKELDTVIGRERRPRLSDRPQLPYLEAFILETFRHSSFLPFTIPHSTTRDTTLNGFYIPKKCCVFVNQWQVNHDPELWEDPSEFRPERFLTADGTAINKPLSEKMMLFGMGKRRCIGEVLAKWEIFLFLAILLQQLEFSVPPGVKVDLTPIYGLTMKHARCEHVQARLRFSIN
In short: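 Fluorescence-intensity enzyme activity read-out, taken 0.5 h post-dosing, using insect-cell-derived recombinant CYP1A2 and specific fluorescent substrate. Acetonitrile served as negative control/baseline. Single-concentration duplicate screen at 10 uM, then concentration-response follow-up.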

[11] = molecular target: Cytochrome P450 3A4 (Homo sapiens) (UniProt P08684); experiment: NVS_ADME_hCYP3A4: NovaScreen (NVS) CYP450-related Enzyme Activity (ADME) Assay for human CYP3A4 (AID 2283110; active = hit-call score of the fitted dose curve at least 0.9, where 1 is the maximum)
Cytochrome P450 3A4 (Homo sapiens), sequence (P08684 whole entry, looked up): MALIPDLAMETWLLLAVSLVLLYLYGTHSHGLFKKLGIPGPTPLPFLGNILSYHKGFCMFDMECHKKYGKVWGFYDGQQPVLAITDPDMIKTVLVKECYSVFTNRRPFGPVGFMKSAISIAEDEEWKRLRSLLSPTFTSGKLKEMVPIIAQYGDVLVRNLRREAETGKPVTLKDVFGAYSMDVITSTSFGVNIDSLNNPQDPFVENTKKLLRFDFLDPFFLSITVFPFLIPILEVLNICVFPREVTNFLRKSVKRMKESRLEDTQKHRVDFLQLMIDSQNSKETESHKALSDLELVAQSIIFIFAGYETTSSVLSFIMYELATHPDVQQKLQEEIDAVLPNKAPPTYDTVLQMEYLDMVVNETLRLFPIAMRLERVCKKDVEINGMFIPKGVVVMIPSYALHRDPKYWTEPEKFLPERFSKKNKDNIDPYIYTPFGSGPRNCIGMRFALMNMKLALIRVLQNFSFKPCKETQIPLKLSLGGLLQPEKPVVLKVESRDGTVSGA
In short: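 Activity is derived from decreased fluorescence intensity relative to acetonitrile, measured 0.33 hour after dosing insect-cell-expressed CYP3A4 in a cell-free format. Screening used 10 uM in duplicate before concentration-response follow-up.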

[12] = molecular target: Cytochrome P450 2C19 (Homo sapiens) (UniProt P33261); experiment: NVS_ADME_hCYP2C19: NovaScreen (NVS) CYP450-related Enzyme Activity (ADME) Assay for human CYP2C19 (AID 2283113; active = hit-call score of the fitted dose curve at least 0.9, where 1 is the maximum;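 for AC50: potency for inhibition seen as loss of fluorescent signal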)
In short: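 Recombinant insect-cell-expressed enzyme, fluorescent substrate, 1 h after chemical addition, fluorescence intensity. Baseline = acetonitrile vehicle; activity scored as signal loss. Primary HTS single concentration 10 uM, duplicate; actives retested in concentration series.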

[13] = molecular target: human CYP1A1, CYP1A1 (gene 1543) (UniProt P04798); experiment: NVS_ADME_hCYP1A1: NovaScreen (NVS) CYP450-related Enzyme Activity (ADME) Assay for human CYP1A1 (AID 2283100; active = hit-call score of the fitted dose curve at least 0.9, where 1 is the maximum)
human CYP1A1, CYP1A1 (gene 1543), sequence (P04798 whole entry, looked up): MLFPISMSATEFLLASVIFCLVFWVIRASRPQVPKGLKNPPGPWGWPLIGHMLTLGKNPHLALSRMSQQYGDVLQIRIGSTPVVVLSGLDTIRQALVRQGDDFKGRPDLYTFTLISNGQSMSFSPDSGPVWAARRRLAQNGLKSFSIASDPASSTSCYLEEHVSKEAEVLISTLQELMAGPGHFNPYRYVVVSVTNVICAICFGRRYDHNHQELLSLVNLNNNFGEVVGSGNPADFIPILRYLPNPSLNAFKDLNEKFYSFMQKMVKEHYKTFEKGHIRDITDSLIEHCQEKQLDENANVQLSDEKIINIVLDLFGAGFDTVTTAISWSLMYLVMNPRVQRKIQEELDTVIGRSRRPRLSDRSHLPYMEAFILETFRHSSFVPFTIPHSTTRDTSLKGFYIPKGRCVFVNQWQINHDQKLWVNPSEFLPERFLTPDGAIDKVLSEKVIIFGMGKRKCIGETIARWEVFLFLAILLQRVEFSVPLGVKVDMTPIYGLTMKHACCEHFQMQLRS
In short: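 Read-out: fluorescence intensity from enzymatic turnover of substrate by recombinant CYP1A1, loss of signal indicating inhibition. Incubation 1 h post-dose. Primary single-point 10 uM in duplicate; actives rerun singly with top concentration 20 uM.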

[14] = molecular target: human CYP2D6, CYP2D6 (gene 1565) (UniProt P10635); experiment: NVS_ADME_hCYP2D6: NovaScreen (NVS) CYP450-related Enzyme Activity (ADME) Assay for human CYP2D6 (AID 2283107; active = hit-call score of the fitted dose curve at least 0.9, where 1 is the maximum)
human CYP2D6, CYP2D6 (gene 1565), sequence (P10635 whole entry, looked up): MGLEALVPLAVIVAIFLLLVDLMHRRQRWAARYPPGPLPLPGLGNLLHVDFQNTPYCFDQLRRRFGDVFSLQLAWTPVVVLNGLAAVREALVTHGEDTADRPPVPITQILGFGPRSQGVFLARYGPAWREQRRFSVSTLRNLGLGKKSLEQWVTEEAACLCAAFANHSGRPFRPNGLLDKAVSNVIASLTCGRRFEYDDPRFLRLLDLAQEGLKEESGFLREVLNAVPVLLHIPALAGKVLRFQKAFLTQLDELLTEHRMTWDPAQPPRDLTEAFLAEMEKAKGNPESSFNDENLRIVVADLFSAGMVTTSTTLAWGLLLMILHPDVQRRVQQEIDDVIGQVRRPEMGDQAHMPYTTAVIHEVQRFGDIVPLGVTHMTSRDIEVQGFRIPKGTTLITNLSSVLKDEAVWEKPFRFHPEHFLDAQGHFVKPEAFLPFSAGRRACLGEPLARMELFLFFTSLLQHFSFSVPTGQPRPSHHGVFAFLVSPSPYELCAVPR
In short: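 Fluorescence intensity read 1 h post-dosing; insect-cell-expressed recombinant protein with fluorogenic substrate, no cells. Activity is scored as signal loss relative to acetonitrile baseline, first at a single 10 uM concentration in duplicate, then as concentration series for confirmed actives.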

[15] = molecular target: human CYP2C9, CYP2C9 (gene 1559) (UniProt P11712); experiment: NVS_ADME_hCYP2C9: NovaScreen (NVS) CYP450-related Enzyme Activity (ADME) Assay for human CYP2C9 (AID 2283108; active = hit-call score of the fitted dose curve at least 0.9, where 1 is the maximum)
human CYP2C9, CYP2C9 (gene 1559), sequence (P11712 whole entry, looked up): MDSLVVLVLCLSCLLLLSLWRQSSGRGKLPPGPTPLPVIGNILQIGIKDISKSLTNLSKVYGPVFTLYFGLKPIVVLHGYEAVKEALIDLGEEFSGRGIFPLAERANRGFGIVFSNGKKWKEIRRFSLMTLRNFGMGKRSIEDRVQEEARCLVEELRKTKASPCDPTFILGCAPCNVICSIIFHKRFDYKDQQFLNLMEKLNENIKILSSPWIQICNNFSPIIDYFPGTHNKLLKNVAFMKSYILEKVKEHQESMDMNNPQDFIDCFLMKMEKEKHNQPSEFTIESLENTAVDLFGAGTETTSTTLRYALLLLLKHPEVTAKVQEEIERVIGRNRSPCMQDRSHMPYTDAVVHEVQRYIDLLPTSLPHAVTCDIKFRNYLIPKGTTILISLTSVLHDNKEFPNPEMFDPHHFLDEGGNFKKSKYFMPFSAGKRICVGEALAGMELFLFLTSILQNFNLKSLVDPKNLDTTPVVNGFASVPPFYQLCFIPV
In short: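 Cell-free assay of recombinant human CYP2C9 produced in Sf9 cells, with enzyme activity read by fluorescence intensity 0.75 h after compound addition. Loss of signal versus an acetonitrile negative control indicates inhibition. Primary screen used 10 uM in duplicate; actives were retested in concentration series.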

[16] = molecular target: rat CYP2A1, Cyp2a1 (gene 24894) (UniProt P11711); experiment: NVS_ADME_rCYP2A1: NovaScreen (NVS) CYP450-related Enzyme Activity (ADME) Assay for rat CYP2A1 (AID 2283114)
In short: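 Cell-free fluorescence enzyme-activity read on recombinant rat CYP2A1, taken 0.75 h post-dosing. Compounds were screened in duplicate at 10 uM, then hits tested in concentration series (max 20 uM); inhibition scored relative to acetonitrile baseline.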

[17] = molecular target: rat CYP2C11, Cyp2c11 (gene 29277) (UniProt P08683); experiment: NVS_ADME_rCYP2C11: NovaScreen (NVS) CYP450-related Enzyme Activity (ADME) Assay for rat CYP2C11 (AID 2283118; active = hit-call score of the fitted dose curve at least 0.9, where 1 is the maximum)
rat CYP2C11, Cyp2c11 (gene 29277), sequence (P08683 whole entry, looked up): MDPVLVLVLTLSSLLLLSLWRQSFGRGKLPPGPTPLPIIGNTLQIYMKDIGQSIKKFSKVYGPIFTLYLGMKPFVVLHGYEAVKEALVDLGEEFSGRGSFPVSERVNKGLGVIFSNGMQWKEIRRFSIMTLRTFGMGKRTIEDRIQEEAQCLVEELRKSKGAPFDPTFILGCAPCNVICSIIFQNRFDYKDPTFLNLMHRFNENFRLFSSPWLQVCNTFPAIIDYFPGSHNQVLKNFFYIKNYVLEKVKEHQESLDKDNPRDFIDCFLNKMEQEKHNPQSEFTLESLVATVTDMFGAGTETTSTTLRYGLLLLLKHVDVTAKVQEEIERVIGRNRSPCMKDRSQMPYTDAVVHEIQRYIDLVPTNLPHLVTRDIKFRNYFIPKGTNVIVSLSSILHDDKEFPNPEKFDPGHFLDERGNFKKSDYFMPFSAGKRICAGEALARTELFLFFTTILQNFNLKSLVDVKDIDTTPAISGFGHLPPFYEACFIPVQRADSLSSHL
In short: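 Screened first at 10 uM in duplicate, hits followed by concentration-response. Recombinant rat enzyme activity monitored by fluorescence 0.33 h post-dosing, normalised to acetonitrile negative control.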

[18] = tested on: rat CYP2C6, gene 293989; experiment: NVS_ADME_rCYP2C6: NovaScreen (NVS) CYP450-related Enzyme Activity (ADME) Assay for rat CYP2C6 (AID 2283120; active = hit-call score of the fitted dose curve at least 0.9, where 1 is the maximum)
In short: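 Compounds first tested in duplicate at 10 uM, hits (e.g. 30% inhibition) re-run in singleton dose series to a 20 uM top concentration. Enzyme activity of recombinant rat CYP2C6 measured via fluorescent substrate turnover after 1 h; acetonitrile baseline.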

E-selectin (Homo sapiens), sequence (P16581 whole entry, looked up): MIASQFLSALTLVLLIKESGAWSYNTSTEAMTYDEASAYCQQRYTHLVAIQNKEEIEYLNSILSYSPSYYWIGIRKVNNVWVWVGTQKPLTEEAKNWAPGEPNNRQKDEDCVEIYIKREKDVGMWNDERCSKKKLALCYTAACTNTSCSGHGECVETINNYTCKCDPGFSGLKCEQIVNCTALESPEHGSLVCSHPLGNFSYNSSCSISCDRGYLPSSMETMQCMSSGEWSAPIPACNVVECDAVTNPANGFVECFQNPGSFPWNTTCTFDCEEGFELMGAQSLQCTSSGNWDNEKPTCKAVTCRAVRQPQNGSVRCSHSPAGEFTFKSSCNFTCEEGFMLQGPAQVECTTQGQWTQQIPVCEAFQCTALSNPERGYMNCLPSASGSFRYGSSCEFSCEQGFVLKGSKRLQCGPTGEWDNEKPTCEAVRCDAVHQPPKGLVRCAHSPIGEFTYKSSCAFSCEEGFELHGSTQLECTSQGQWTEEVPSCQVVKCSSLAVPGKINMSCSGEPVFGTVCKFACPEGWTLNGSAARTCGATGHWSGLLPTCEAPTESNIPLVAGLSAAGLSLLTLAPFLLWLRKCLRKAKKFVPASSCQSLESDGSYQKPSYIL

Compound: O=C(c1ccc(O)cc1O)c1ccc(O)cc1O
- outcome [1]: inactive
- outcome [2]: inactive
- outcome [3]: inactive
- outcome [4]: inactive
- outcome [5]: inactive
- AC50 [6]: 20 µM (active)
- outcome [7]: inactive
- AC50 [8]: 5.78 µM (active) and 5.75 µM (active) and 7.34 µM (active)
- AC50 [9]: 6.26 µM (active)
- AC50 [10]: 4.04 µM (active)
- AC50 [11]: 5.88 µM (active)
- AC50 [12]: 6.3 µM (active)

Compound: CCSC(=O)N(CC(C)C)CC(C)C
- outcome [1]: inactive
- outcome [2]: inactive
- outcome [3]: inactive
- outcome [4]: inactive
- outcome [5]: inactive
- outcome [6]: inactive
- outcome [7]: inactive

Compound: C[C@]12CC[C@@H]3c4ccc(O)cc4C[C@@H](CCCCCCCCCS(=O)CCCC(F)(F)C(F)(F)F)[C@H]3[C@@H]1CC[C@@H]2O (stereo not given in full)
- outcome [1]: inactive
- AC50 [2]: 3.51 µM (active)
- outcome [3]: inactive
- outcome [4]: inactive
- outcome [5]: inactive
- outcome [6]: inactive
- outcome [7]: inactive

Compound: CCCN(CCC)C(=O)SCC
- outcome [1]: inactive
- outcome [2]: inactive
- outcome [3]: inactive
- outcome [4]: inactive
- outcome [5]: inactive
- outcome [6]: inactive
- outcome [7]: inactive
- AC50 [8]: 652 nM (active)
- outcome [8]: inactive
- AC50 [12]: 8.68 µM (active)
- outcome [12]: inactive

Compound: CCOC(=O)COc1cc(-n2ncc(C(F)(F)F)c(C)c2=O)c(F)cc1Cl
- outcome [1]: inactive
- outcome [2]: inactive
- outcome [3]: inactive
- outcome [4]: inactive
- outcome [5]: inactive
- outcome [6]: inactive
- outcome [7]: inactive

Compound: CCC(C)OC(=O)N1CCCCC1CCO (stereo not given)
- outcome [1]: inactive
- outcome [2]: inactive
- outcome [3]: inactive
- outcome [4]: inactive
- outcome [5]: inactive
- outcome [6]: inactive
- outcome [7]: inactive

Compound: COC(=O)c1ccc(CNS(C)(=O)=O)cc1S(=O)(=O)NC(=O)Nc1nc(OC)cc(OC)n1
- outcome [1]: inactive
- outcome [2]: inactive
- outcome [3]: inactive
- outcome [4]: inactive
- outcome [5]: inactive
- outcome [6]: inactive
- outcome [7]: inactive

Compound: CCN(CC)C(=O)c1cccc(C)c1
- outcome [1]: inactive
- outcome [2]: inactive
- outcome [3]: inactive
- outcome [4]: inactive
- outcome [5]: inactive
- outcome [6]: inactive
- AC50 [7]: 13.9 µM (active)

Compound: CC(=O)S[C@@H]1CC2=CC(=O)CC[C@]2(C)[C@H]2CC[C@@]3(C)[C@@H](CC[C@@]34CCC(=O)O4)[C@H]12
- AC50 [1]: 17.2 µM (active)
- AC50 [2]: 14.9 µM (active)
- AC50 [3]: 25.7 µM (active)
- AC50 [4]: 13.3 µM (active)
- AC50 [5]: 11.1 µM (active)
- AC50 [6]: 13.7 µM (active)
- AC50 [7]: 22.7 µM (active)
- AC50 [8]: 8300 nM (active)
- outcome [8]: inactive
- AC50 [12]: 6.12 µM (active)

Compound: CCOC(=O)c1ccc(O)cc1
- outcome [1]: inactive
- outcome [2]: inactive
- outcome [3]: inactive
- outcome [4]: inactive
- outcome [5]: inactive
- outcome [6]: inactive
- outcome [7]: inactive

Compound: O=C(O)C1(C(=O)Nc2ccc(Cl)cc2Cl)CC1
- outcome [1]: inactive
- outcome [2]: inactive
- outcome [3]: inactive
- outcome [4]: inactive
- outcome [5]: inactive
- AC50 [6]: 12.3 µM (active)
- outcome [7]: inactive

Compound: CCOC(=O)C(C)Oc1ccc(Oc2cnc3cc(Cl)ccc3n2)cc1 (stereo not given)
- outcome [1]: inactive
- outcome [2]: inactive
- outcome [3]: inactive
- outcome [4]: inactive
- outcome [5]: inactive
- outcome [6]: inactive
- outcome [7]: inactive

Compound: COC(=O)c1ccc(I)cc1S(=O)(=O)NC(=O)Nc1nc(C)nc(OC)n1
- outcome [1]: inactive
- outcome [2]: inactive
- outcome [3]: inactive
- outcome [4]: inactive
- outcome [5]: inactive
- outcome [6]: inactive
- outcome [7]: inactive

Compound: CCCOC(=O)NCCCN(C)C
- outcome [1]: inactive
- outcome [2]: inactive
- outcome [3]: inactive
- outcome [4]: inactive
- outcome [5]: inactive
- outcome [6]: inactive
- outcome [7]: inactive

Compound: COC(=O)c1cccc(C)c1S(=O)(=O)NC(=O)Nc1nc(OCC(F)(F)F)nc(N(C)C)n1
- outcome [1]: inactive
- outcome [2]: inactive
- outcome [3]: inactive
- outcome [4]: inactive
- outcome [5]: inactive
- outcome [6]: inactive
- outcome [7]: inactive

Compound: COCCO
- outcome [1]: inactive
- outcome [2]: inactive
- outcome [3]: inactive
- outcome [4]: inactive
- outcome [5]: inactive
- outcome [6]: inactive
- outcome [7]: inactive

Compound: CCCCOCCOCCOCc1cc2c(cc1CCC)OCO2
- outcome [1]: inactive
- outcome [2]: inactive
- outcome [3]: inactive
- AC50 [4]: 15.9 µM (active)
- outcome [5]: inactive
- outcome [6]: inactive
- outcome [7]: inactive
- outcome [8]: inactive
- AC50 [13]: 5.97 µM (active)
- AC50 [9]: 10 µM (active)
- AC50 [10]: 1.53 µM (active)
- AC50 [14]: 3.87 µM (active)
- AC50 [15]: 4.31 µM (active)
- AC50 [12]: 1.73 µM (active)
- outcome [16]: inactive
- AC50 [17]: 7.57 µM (active)
- AC50 [18]: 6.42 µM (active)

Compound: N#CSCSc1nc2ccccc2s1
- AC50 [9]: 1.87 µM (active)

Compound: C#CCOC(=O)[C@@H](C)Oc1ccc(Oc2ncc(Cl)cc2F)cc1
- AC50 [9]: 0.777 µM (active)
- AC50 [18]: 0.31 µM (active)

Compound: Oc1ccc(C(c2ccc(O)cc2)C(Cl)(Cl)Cl)cc1
- AC50 [18]: 2.57 µM (active)
